Source: the supplement of paper PMC11732987, “Enantioselective OTUD7B fragment discovery through chemoproteomics screening and high-throughput optimisation” (Communications Chemistry, 2025)

Legend:
Assay in all cases: log2 ratio of Biotin-Ahx-Ub-VS probe labelling (fragment/DMSO); higher = less target engagement (more negative = stronger competition), active = hit call of the paper (q ≤ 0.05, log2 ratio ≤ -1)
Conditions in all cases: compound concentration: 200 uM; treatment time: 3 h
USP42 = biological target: T1, USP42 (UniProt Q9H9J4)
T1 sequence (whole entry): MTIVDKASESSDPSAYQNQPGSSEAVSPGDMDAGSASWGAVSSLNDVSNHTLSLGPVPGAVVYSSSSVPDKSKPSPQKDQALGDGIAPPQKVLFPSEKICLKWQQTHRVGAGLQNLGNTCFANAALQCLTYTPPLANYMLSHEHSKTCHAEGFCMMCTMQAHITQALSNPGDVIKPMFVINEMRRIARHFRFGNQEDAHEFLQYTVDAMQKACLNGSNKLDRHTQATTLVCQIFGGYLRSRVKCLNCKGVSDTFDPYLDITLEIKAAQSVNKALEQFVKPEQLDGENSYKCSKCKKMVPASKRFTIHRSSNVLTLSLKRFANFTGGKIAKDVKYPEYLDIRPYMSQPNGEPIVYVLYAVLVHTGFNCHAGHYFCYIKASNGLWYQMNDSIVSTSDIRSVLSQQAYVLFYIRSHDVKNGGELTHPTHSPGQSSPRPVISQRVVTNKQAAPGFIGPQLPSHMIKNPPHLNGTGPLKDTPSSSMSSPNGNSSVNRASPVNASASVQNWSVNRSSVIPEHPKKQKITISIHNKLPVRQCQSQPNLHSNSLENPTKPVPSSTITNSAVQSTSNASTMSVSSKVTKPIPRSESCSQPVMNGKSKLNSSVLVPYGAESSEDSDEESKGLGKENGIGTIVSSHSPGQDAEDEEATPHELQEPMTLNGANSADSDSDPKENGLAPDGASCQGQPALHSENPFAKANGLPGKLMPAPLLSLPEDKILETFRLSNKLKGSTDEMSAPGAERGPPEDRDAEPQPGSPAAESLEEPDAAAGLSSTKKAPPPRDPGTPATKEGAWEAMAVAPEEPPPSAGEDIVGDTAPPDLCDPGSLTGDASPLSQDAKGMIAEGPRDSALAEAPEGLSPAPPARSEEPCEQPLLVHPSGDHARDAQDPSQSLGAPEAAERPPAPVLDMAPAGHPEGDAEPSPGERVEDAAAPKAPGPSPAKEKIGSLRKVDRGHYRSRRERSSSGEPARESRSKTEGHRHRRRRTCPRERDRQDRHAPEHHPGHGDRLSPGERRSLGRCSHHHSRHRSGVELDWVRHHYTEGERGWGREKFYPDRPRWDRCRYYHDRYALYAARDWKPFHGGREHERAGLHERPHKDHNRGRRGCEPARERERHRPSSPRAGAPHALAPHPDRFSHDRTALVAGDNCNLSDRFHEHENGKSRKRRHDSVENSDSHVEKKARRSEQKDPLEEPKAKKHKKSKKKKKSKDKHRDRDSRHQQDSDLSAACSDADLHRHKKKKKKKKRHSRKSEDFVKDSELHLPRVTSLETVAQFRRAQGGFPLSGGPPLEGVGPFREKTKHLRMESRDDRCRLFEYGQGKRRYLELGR
In short: (§1)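 HEK293T lysate, 495 µg per sample in Tris/CHAPS/IGEPAL buffer with protease inhibitors, was treated in triplicate with fragment at 200 µM or vehicle for 3 h and then with Biotin-Ahx-Ub-VS at 0.5 µM final for 1 h. Labelled DUBs were NeutrAvidin-enriched, digested with LysC and trypsin, and run by diaPASEF LC-MS/MS. Spectronaut label-free quantities were global-median-normalised, and values are average log2 fragment/vehicle ratios by unpaired t-test on proteins with ≥2 unique peptides.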

USP46 = USP46 (UniProt P62068)
USP46, sequence (P62068 whole entry): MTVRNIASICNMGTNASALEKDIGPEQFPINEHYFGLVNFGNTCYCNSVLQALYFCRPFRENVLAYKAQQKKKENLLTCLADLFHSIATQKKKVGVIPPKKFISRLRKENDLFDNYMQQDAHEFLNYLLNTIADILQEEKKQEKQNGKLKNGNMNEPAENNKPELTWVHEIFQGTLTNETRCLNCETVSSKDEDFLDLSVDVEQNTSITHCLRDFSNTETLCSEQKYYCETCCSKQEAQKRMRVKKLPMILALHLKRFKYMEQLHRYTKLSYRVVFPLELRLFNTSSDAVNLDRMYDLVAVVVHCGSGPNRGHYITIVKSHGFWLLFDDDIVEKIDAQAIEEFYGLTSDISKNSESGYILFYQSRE
In short: as §1

USP47 = biological target: T2, USP47 (UniProt Q96K76)
T2 sequence (whole entry): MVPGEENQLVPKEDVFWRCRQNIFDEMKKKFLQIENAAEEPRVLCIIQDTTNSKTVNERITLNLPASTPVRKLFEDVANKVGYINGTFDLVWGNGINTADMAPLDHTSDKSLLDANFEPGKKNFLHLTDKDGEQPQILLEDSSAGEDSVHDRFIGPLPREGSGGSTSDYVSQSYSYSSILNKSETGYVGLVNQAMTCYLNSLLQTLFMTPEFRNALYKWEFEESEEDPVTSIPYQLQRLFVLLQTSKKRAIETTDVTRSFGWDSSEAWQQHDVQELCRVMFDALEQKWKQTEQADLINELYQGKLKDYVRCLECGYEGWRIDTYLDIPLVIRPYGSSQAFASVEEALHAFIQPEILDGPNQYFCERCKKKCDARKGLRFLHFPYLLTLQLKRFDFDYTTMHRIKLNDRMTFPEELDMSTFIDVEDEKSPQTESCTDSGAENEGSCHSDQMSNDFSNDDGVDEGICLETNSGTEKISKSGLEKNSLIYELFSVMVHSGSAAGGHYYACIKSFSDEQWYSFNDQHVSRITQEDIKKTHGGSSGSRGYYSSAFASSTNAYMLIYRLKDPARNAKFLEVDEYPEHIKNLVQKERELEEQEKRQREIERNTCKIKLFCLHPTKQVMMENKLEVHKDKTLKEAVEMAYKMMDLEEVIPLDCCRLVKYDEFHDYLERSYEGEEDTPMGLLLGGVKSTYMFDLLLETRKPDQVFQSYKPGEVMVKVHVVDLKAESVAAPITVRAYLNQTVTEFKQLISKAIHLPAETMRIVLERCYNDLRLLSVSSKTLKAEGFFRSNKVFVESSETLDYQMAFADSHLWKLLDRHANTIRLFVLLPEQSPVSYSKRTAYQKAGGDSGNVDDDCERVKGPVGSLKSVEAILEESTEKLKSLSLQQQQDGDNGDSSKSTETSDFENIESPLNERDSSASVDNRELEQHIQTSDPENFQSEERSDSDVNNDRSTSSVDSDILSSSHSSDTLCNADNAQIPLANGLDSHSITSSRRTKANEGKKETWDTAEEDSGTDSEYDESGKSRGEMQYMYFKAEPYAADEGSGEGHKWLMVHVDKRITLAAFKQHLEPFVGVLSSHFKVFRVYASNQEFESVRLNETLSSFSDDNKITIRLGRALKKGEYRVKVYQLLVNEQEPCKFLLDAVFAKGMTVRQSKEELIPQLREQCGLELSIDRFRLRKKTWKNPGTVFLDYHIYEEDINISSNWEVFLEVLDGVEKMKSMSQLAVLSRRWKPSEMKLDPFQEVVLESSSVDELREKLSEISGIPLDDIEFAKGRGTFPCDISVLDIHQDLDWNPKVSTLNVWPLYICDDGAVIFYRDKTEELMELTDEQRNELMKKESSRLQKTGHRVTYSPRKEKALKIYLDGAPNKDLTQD
In short: as §1

USP48 = biological target: T3, USP48 (UniProt Q86UV5)
T3 sequence (whole entry): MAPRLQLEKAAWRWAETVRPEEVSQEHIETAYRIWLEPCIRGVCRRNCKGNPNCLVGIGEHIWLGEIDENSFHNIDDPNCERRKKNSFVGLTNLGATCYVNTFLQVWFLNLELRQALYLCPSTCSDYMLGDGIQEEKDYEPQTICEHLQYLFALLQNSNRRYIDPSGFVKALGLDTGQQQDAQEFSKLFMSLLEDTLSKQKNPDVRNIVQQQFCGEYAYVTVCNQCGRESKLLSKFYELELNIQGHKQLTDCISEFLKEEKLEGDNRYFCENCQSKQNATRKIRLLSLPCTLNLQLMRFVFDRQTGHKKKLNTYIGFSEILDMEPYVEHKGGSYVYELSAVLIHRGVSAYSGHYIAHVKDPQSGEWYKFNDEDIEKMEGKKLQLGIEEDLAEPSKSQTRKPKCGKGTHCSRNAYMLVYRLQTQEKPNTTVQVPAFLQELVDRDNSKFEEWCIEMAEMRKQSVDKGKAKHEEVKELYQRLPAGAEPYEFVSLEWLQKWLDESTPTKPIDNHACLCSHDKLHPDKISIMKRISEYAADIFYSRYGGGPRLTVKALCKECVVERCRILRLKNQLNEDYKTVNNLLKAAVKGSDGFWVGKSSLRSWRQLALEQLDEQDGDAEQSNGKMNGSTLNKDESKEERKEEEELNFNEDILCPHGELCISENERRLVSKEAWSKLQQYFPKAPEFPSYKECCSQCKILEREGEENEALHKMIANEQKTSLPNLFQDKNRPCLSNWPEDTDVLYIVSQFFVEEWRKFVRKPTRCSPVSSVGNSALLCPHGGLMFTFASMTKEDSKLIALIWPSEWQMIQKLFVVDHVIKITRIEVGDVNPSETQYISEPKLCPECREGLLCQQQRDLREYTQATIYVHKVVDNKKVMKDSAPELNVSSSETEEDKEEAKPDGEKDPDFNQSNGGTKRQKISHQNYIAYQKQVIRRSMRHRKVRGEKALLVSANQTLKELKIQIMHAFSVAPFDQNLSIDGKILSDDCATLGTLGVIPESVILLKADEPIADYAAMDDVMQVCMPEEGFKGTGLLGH
In short: as §1

USP5 = biological target: T4, USP5 (UniProt P45974)
T4 sequence (whole entry): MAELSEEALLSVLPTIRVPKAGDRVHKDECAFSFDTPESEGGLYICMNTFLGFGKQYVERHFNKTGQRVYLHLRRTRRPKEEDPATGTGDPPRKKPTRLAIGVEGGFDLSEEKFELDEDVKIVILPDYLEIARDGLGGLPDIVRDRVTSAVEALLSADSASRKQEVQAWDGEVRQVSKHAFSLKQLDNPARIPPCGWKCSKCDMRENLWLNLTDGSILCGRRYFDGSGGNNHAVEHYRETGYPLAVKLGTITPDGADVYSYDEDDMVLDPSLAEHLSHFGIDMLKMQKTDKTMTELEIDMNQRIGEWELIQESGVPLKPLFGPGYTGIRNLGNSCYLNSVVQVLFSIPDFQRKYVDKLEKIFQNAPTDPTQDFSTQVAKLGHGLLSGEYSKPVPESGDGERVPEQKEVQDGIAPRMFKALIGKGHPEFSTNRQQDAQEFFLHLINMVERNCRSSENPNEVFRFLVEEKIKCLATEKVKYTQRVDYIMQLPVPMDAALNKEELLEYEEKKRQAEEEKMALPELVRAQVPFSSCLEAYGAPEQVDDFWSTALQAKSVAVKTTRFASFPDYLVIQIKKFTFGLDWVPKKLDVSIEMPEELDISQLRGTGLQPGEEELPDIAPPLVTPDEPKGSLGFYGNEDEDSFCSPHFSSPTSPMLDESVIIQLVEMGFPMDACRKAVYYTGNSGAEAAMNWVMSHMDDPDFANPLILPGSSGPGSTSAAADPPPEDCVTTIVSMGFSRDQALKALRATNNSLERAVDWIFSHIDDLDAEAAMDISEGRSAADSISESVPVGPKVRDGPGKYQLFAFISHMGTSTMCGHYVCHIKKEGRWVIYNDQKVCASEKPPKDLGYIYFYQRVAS
In short: as §1

USP54 = USP54 (UniProt Q70EL1)
USP54, sequence (Q70EL1 whole entry): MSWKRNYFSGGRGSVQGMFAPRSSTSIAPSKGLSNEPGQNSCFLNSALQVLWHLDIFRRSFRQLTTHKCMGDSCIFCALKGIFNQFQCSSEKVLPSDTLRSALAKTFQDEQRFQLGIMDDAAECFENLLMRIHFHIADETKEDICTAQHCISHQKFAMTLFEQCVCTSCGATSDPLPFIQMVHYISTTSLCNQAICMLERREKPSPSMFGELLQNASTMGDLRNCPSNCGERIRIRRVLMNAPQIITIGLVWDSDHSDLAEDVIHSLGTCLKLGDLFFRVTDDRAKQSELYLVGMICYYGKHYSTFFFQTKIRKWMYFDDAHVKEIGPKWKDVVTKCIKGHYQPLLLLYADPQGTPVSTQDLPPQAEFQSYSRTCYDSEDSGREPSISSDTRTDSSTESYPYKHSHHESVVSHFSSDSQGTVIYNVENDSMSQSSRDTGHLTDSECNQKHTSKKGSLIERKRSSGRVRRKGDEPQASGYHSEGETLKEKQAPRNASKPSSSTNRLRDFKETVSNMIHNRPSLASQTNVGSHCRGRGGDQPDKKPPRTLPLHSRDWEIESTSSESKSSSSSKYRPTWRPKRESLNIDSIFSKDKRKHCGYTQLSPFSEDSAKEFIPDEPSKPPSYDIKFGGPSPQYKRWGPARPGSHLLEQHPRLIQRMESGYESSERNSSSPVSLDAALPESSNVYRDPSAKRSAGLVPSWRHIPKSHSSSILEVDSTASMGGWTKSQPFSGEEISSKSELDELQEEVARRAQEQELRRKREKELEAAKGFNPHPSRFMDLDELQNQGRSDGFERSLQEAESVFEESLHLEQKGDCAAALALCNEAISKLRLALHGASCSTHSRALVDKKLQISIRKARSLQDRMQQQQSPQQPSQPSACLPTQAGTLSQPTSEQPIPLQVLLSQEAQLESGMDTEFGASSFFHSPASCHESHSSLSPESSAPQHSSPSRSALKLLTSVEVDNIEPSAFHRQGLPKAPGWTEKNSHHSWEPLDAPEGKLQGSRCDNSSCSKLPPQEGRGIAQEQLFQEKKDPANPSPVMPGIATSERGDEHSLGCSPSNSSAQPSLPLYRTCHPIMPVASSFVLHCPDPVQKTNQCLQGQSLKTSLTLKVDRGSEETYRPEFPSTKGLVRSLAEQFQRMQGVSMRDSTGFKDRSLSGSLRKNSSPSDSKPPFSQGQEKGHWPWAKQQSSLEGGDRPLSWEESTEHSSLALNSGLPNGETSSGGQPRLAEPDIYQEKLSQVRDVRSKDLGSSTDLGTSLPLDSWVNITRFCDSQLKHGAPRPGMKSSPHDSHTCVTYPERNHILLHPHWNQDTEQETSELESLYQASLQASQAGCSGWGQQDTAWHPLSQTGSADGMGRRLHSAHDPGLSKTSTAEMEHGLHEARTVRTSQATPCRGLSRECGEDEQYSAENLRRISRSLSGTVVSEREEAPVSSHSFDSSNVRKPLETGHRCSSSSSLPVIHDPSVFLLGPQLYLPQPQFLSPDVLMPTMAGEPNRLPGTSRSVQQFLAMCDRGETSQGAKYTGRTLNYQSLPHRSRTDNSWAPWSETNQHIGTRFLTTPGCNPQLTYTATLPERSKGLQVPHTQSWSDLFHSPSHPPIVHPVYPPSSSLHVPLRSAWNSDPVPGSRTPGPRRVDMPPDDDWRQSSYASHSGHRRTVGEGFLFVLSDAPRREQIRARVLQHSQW
In short: as §1

USP7 = USP7 (UniProt Q93009)
USP7, sequence (Q93009 whole entry, looked up): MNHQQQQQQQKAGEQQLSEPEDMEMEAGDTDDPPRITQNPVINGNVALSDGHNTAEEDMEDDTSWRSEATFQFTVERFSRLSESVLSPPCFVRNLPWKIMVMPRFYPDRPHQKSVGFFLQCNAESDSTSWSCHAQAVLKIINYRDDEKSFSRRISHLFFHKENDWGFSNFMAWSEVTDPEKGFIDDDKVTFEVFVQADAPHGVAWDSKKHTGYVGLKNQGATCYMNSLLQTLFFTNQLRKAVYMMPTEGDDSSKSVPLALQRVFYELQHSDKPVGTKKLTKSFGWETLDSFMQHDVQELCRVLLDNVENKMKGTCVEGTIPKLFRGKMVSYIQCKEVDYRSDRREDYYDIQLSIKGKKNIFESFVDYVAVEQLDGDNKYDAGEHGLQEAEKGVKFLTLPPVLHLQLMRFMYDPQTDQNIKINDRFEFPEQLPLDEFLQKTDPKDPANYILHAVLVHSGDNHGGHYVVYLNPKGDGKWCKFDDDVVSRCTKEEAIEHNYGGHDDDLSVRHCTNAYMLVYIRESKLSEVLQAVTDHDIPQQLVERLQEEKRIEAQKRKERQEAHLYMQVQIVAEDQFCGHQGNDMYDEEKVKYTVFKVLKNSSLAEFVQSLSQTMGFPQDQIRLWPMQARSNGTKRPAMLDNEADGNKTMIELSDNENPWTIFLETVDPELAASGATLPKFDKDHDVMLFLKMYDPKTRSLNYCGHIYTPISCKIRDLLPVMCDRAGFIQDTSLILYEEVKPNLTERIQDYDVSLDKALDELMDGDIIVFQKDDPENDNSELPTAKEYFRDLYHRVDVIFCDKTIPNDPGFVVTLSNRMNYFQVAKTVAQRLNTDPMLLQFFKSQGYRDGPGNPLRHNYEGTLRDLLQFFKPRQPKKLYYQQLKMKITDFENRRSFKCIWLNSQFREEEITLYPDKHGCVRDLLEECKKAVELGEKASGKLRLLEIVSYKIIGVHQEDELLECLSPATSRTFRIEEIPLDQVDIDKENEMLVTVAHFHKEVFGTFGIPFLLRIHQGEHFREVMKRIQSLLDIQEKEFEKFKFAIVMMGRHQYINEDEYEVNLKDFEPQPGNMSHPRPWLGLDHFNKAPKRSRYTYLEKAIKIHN
In short: as §1

USP8 = biological target: T5, USP8 (UniProt P40818)
T5 sequence (whole entry): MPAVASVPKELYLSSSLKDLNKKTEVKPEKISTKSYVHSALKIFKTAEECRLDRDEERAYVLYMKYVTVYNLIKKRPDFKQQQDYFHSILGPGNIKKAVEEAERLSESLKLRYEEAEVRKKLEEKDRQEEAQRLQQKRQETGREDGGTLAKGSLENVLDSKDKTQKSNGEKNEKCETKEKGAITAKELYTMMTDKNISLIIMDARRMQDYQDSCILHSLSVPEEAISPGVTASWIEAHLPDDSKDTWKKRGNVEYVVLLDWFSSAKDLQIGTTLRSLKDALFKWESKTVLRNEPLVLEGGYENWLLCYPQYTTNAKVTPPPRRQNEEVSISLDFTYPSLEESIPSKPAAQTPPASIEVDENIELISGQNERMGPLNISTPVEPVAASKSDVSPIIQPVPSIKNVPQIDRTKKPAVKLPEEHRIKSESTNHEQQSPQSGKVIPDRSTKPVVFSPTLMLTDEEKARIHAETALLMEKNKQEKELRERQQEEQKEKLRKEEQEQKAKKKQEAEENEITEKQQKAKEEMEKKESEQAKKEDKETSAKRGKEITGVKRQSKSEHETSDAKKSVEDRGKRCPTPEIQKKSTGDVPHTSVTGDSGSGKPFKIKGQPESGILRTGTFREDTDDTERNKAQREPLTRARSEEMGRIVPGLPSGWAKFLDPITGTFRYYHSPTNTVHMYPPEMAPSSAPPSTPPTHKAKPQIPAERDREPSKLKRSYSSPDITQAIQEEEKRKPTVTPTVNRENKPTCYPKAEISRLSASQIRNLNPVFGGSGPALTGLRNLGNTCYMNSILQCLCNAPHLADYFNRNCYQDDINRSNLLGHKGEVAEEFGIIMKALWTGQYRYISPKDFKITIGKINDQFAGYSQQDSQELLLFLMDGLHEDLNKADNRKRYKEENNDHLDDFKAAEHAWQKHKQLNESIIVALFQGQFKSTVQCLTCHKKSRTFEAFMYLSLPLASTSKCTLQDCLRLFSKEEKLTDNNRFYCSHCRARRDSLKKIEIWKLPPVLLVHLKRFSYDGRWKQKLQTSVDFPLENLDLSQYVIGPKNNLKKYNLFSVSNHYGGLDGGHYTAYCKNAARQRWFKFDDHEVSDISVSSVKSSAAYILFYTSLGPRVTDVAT
In short: as §1

USP9X = USP9X (UniProt Q93008)
In short: as §1

UniProt O00487 = biological target: UniProt O00487
UniProt O00487, sequence (O00487 whole entry): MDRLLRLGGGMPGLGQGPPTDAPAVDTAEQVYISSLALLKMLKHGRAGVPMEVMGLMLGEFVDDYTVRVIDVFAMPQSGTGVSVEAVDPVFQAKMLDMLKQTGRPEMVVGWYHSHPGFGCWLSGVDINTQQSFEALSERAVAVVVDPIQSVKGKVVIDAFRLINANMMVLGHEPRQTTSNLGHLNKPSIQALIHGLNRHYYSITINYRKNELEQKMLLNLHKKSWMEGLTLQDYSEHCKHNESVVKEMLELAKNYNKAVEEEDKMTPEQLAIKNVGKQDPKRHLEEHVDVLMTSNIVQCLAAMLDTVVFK
In short: as §1

Measured: log2 ratio of Biotin-Ahx-Ub-VS probe labelling

O=C(CCl)NCCC1=CCCCC1
inactive: USP42 0.91 | USP46 -0.0411 | USP47 -0.145 | USP48 0.0648 | USP5 0.0523 | USP54 0.116 | USP7 -0.402 | USP8 0.244 | USP9X -0.0639 | UniProt O00487 -0.0958

O=C(CN1CCN(C(=O)CCl)CC1)Nc1cccc(F)c1
inactive: USP42 -0.241 | USP46 -0.173 | USP47 -0.178 | USP48 -0.419 | USP5 0.215 | USP54 0.835 | USP7 -0.436 | USP8 -0.23 | USP9X -0.429 | UniProt O00487 0.0211

Cc1cccc2nc(CCNC(=O)CCl)cn12.Cl
inactive: USP42 -0.108 | USP46 -0.0973 | USP47 0.216 | USP48 -0.0534 | USP5 -0.101 | USP54 0.94 | USP7 -0.308 | USP8 -0.222 | USP9X -0.455 | UniProt O00487 -0.163
